Source: PubChem BioAssay (NCI)
About 79,000 compounds went through this panel and 15% of them were active in at least one assay; those are over-represented in the sample as a whole. The source made the active and inactive calls. Rule as the data show it: active = growth inhibition above about 70%; inactive = the rest.

What was measured:
[1] = NCI Yeast Anticancer Drug Screen. Data for the rad52 strain (AID 147);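 also: 0% = growth of vehicle-treated control cultures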; settings: S. cerevisiae rad52 mutant growth inhibition, hits give high values
Procedure, shortened: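 Inhibition of yeast growth, referenced to vehicle controls, was the measured output for a strain with defective DNA damage repair.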

[2] = NCI Yeast Anticancer Drug Screen. Data for the wt1 strain (AID 149);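 also: 0% = growth of vehicle-treated wt1 cultures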; settings: S. cerevisiae wt1 strain (SPY 50644) growth inhibition, hits give high values
Procedure, shortened: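 wt1 yeast, compound-treated; % growth inhibition vs vehicle control.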

[3] = NCI Yeast Anticancer Drug Screen. Data for the rad50EPP+ strain (AID 151);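 also: 0% = growth of vehicle-treated control cultures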; settings: S. cerevisiae rad50 mutant strain, hits give high values
Procedure, shortened: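 Genetically defined yeast (rad50EPP+, DNA damage repair alteration) is grown with compound, and inhibition of growth is expressed relative to vehicle-treated controls.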

[4] = NCI Yeast Anticancer Drug Screen. Data for the mgt1 strain (AID 153); settings: S. cerevisiae mgt1 mutant growth inhibition, hits give high values
Procedure, shortened: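 In the mgt1 strain, test compounds were added and growth inhibition was determined relative to vehicle-treated controls.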

[5] = NCI Yeast Anticancer Drug Screen. Data for the rad50 strain (AID 155);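 also: 0% = growth of vehicle-only cultures of the same strain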; settings: S. cerevisiae rad50 strain growth inhibition, hits give high values
Procedure, shortened: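 Genetically altered yeast (DNA repair pathway); compound treatment; growth inhibition vs vehicle ctrl.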

[6] = NCI Yeast Anticancer Drug Screen. Data for the mec2-1 strain (AID 157); settings: S. cerevisiae mec2-1 strain, hits give high values
Procedure, shortened: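 Each compound was tested on mec2-1 yeast, a strain altered in DNA damage repair or cell cycle control. Growth inhibition is reported relative to vehicle.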

[7] = NCI Yeast Anticancer Drug Screen. Data for the sgs1 mgt1 strain (AID 161);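 also: 0% = growth of cultures given vehicle only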; settings: S. cerevisiae sgs1 mgt1 strain, hits give high values
Procedure, shortened: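 Mutant yeast exposed to compound; growth scored against vehicle-only wells.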

[8] = NCI Yeast Anticancer Drug Screen. Data for the CLN2oe strain (AID 163);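 also: 0% = growth of vehicle-only control cultures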; settings: S. cerevisiae CLN2oe strain, hits give high values
Procedure, shortened: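 First, the altered yeast strain was treated with each compound; second, its growth was measured; finally, inhibition was derived by comparison with vehicle controls.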

[9] = NCI Yeast Anticancer Drug Screen. Data for the cln2 rad14 strain (AID 165);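 also: 0% = growth equal to vehicle treated cultures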; settings: S. cerevisiae cln2 rad14 strain, hits give high values
Procedure, shortened: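 Test compounds were added to cln2 rad14 yeast cultures; inhibition of growth was then determined by comparison with vehicle treatment.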

[10] = NCI Yeast Anticancer Drug Screen. Data for the bub3 strain (AID 167); settings: S. cerevisiae bub3 mutant strain, hits give high values
Procedure, shortened: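 Yeast carrying a defined mutation is treated with each compound, and growth is compared with that of vehicle-exposed cells to give inhibition.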

[11] = NCI Yeast Anticancer Drug Screen. Data for the wt2 strain (AID 169);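 also: 0% = growth of vehicle-treated yeast cultures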; settings: S. cerevisiae wt2 strain growth inhibition, hits give high values
Procedure, shortened: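 The panel's yeast strains carry defined changes in DNA repair or cell cycle genes. Each strain is grown with compound, and growth loss is scored relative to vehicle.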

[12] = NCI Yeast Anticancer Drug Screen. Data for the mlh1 strain (AID 171);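 also: 0% = growth of vehicle-treated control cultures of the same strain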; settings: S. cerevisiae mlh1 strain growth inhibition, hits give high values
Procedure, shortened: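 Inhibition values reflect reduced yeast growth in the presence of compound, referenced to vehicle controls, using a strain chosen for its alteration in DNA repair or cell cycle control.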

[13] = NCI Yeast Anticancer Drug Screen. Data for the sgs1 strain (AID 173);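 also: 0% = growth of vehicle-only control cultures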; settings: S. cerevisiae sgs1 mutant, hits give high values
Procedure, shortened: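 Vehicle-treated cultures served as reference for growth inhibition of a yeast strain altered in DNA damage repair or cell cycle control after compound exposure.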

[14] = NCI Yeast Anticancer Drug Screen. Data for the mlh1 rad18 strain (AID 175); settings: S. cerevisiae mlh1 rad18 strain growth inhibition, hits give high values
Procedure, shortened: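 Inhibition values reflect reduced growth of mutant yeast versus vehicle-treated controls following compound exposure; the mutations affect DNA damage repair.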

[15] = at 5.0 µM (retest, dose inferred, filed as 0.5)
[16] = at 50.0 µM (retest, dose inferred, filed as 5.0)

Measured: growth inhibition

CCCCCCCCCCCCCCCCCCN(C)CC(COP(=O)([O-])OCC[N+](C)(C)C)OC (stereo not drawn)
inactive: [1]; at 1.2 µM -14% | [1]; at 3.7 µM -24% | [2]; at 1.2 µM 0% | [2]; at 3.7 µM -2% | [3]; at 1.2 µM -4% | [3]; at 3.7 µM 43% | [4]; at 1.2 µM 21% | [4]; at 3.7 µM 32% | [5]; at 1.2 µM 8% | [5]; at 3.7 µM 18% | [5]; [15] 17% | [6]; at 1.2 µM 13% | [6]; at 3.7 µM 18% | [6]; [15] 11% | [8]; at 1.2 µM 15% | [8]; at 3.7 µM 6% | [9]; [15] 22% | [10]; at 1.2 µM 9% | [10]; at 3.7 µM -8% | [10]; [15] 33% | [11]; at 1.2 µM -1% | [11]; at 3.7 µM 0% | [11]; at 11.0 µM -17% | [11]; at 33.0 µM 60% | [12]; at 1.2 µM 5% | [12]; at 3.7 µM 11% | [13]; at 1.2 µM -15% | [13]; at 3.7 µM -1% | [14]; [15] 7%
active: [1]; at 11.0 µM 97% | [1]; at 33.0 µM 98% | [1]; at 100.0 µM 98% | [2]; at 11.0 µM 97% | [2]; at 33.0 µM 99% | [2]; at 100.0 µM 99% | [3]; at 11.0 µM 98% | [3]; at 33.0 µM 98% | [3]; at 100.0 µM 98% | [4]; at 11.0 µM 97% | [4]; at 33.0 µM 99% | [4]; at 100.0 µM 98% | [5]; at 11.0 µM 98% | [5]; at 33.0 µM 98% | [5]; [16] 98% | [5]; at 50.0 µM 88.2% | [5]; at 100.0 µM 98% | [6]; at 11.0 µM 94% | [6]; at 33.0 µM 99% | [6]; [16] 99% | [6]; at 50.0 µM 93.4% | [6]; at 100.0 µM 99% | [7]; [15] 78% | [7]; [16] 99% | [7]; at 50.0 µM 91.1% | [8]; at 11.0 µM 96% | [8]; at 33.0 µM 98% | [8]; at 100.0 µM 98% | [9]; [16] 98% | [9]; at 50.0 µM 89.8% | [10]; at 11.0 µM 98% | [10]; at 33.0 µM 98% | [10]; [16] 99% | [10]; at 50.0 µM 90% | [10]; at 100.0 µM 98% | [11]; at 100.0 µM 98% | [12]; at 11.0 µM 98% | [12]; at 33.0 µM 99% | [12]; at 100.0 µM 99% | [13]; at 11.0 µM 97% | [13]; at 33.0 µM 99% | [13]; at 100.0 µM 99% | [14]; [16] 98% | [14]; at 50.0 µM 89.5%
